Assays:
Assay in all cases: PBM binding z-score (relative to random genomic background probes); higher = stronger binding; sequences stand for … in GC…GCGATTGACAGCGTAGAATGAAGG
[1] = tested on: FXR:RXRa (NR concentration 270 nM, RXRa partner concentration 90 nM)
In short: (§1)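 Random background probes are the reference for binding z-scores. These scores derive from regression-normalized fluorescence on custom Agilent 4×180K protein-binding microarrays incubated 1 h with ligand-free nuclear receptor dimers. Binding was detected with antibodies against each partner (one per run).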

[2] = tested on: LXRa:RXRa (NR concentration 270 nM, RXRa partner concentration 90 nM)
In short: as §1

[3] = tested on: LXRa homodimer (NR concentration 270 nM)
In short: as §1

[4] = tested on: LXRb:RXRa (NR concentration 270 nM, RXRa partner concentration 90 nM)
In short: as §1

[5] = tested on: LXRb homodimer (NR concentration 270 nM)
In short: as §1

[6] = tested on: PPARa:RXRa (NR concentration 270 nM, RXRa partner concentration 90 nM)
In short: as §1

[7] = tested on: PPARg:RXRa (NR concentration 180 nM, RXRa partner concentration 90 nM)
In short: as §1

[8] = tested on: PPARg:RXRa 270nM:90nM, anti-RXR (NR concentration 270 nM, RXRa partner concentration 90 nM)
In short: as §1

[9] = tested on: PPARg:RXRa 30nM:10nM, anti-RXR (NR concentration 30 nM, RXRa partner concentration 10 nM)
In short: as §1

[10] = tested on: PPARg:RXRa 90nM:30nM, anti-RXR (NR concentration 90 nM, RXRa partner concentration 30 nM)
In short: as §1

[11] = tested on: PPARg:RXRa DBDmut IVT, anti-RXR (DBD mutation: RXRa K156A/R161A, NR concentration 270 nM, RXRa partner concentration 90 nM)
In short: as §1

[12] = tested on: PPARg:RXRa IVT, anti-PPARg (NR concentration 270 nM, RXRa partner concentration 90 nM)
In short: as §1

[13] = tested on: PPARg DBDmut:RXRa IVT, anti-PPARg (DBD mutation: PPARg1 K132A/R137A, NR concentration 270 nM, RXRa partner concentration 90 nM)
In short: as §1

[14] = tested on: PPARg DBDmut IVT, anti-PPARg (DBD mutation: PPARg1 K132A/R137A, NR concentration 270 nM)
In short: as §1

[15] = tested on: PPARg homodimer (NR concentration 180 nM)
In short: as §1

[16] = tested on: PXR:RXRa (NR concentration 270 nM, RXRa partner concentration 90 nM)
In short: as §1

[17] = tested on: PXR homodimer (NR concentration 270 nM)
In short: as §1

[18] = tested on: RARa:RXR (NR concentration 270 nM, RXRa partner concentration 90 nM)
In short: as §1

[19] = tested on: RARa homodimer (NR concentration 270 nM)
In short: as §1

[20] = tested on: RARb:RXRa (NR concentration 270 nM, RXRa partner concentration 90 nM)
In short: as §1

Sequence | PBM binding z-score [1] | PBM binding z-score [2] | PBM binding z-score [3] | PBM binding z-score [4] | PBM binding z-score [5] | PBM binding z-score [6] | PBM binding z-score [7] | PBM binding z-score [8] | PBM binding z-score [9] | PBM binding z-score [10] | PBM binding z-score [11] | PBM binding z-score [12] | PBM binding z-score [13] | PBM binding z-score [14] | PBM binding z-score [15] | PBM binding z-score [16] | PBM binding z-score [17] | PBM binding z-score [18] | PBM binding z-score [19] | PBM binding z-score [20]
CCTCGGAGGACATAAGGTCAGAGCTGTCCGCTTT | 2.39 | 2.6 | 0.959 | 1.75 | -0.328 | 2.45 | 0.338 | 0.85 | -0.243 | 0.319 | 0.213 | 0.303 | -1 | -1.59 | 1.72 | 2.42 | -0.0342 | 3.08 | 0.792 | 3.4
TCTTGTAGATCAATAGAGGTTAAAAAAGTGCGCT | 0.88 | 4.42 | 1.13 | 2.5 | 0.00759 | 2.06 | 0.202 | 1.65 | 2.75 | 2.06 | 1.82 | 1.24 | 0.792 | 0.476 | 0.579 | 2.56 | 0.23 | 1.79 | 0.767 | 0.762
TCTAGTTGGTCACGGTGGTCACACACGACGGGTA | -0.0806 | 0.249 | -0.00168 | 0.395 | 0.0154 | 1 | 1.15 | 2.15 | 3.17 | 2.47 | 2.21 | 3.35 | 1.54 | 0.923 | 0.94 | 0.537 | -0.191 | 0.741 | -0.155 | 1.93
TCTGCTAGCTCAGTTGGTCAGCTAACGAGCTGCC | -1.44 | -1.29 | -1.01 | -1.04 | -0.714 | -0.45 | -1.22 | 0.0147 | 0.674 | 0.449 | 0.435 | 0.0097 | -0.882 | -0.216 | -1.73 | -0.874 | -1.69 | -0.998 | -2.24 | -0.575
ACTAGCAGGCCAAGATTGGGTCACTCAAACAAAG | -0.0447 | -0.288 | -0.493 | 0.338 | -0.861 | 1.33 | 0.272 | 0.402 | -0.526 | -0.361 | 0.594 | 1.6 | -0.903 | -0.363 | 0.0638 | 0.192 | -0.441 | 0.988 | -0.597 | 1.47
GATACAGGGTCAGCTAGAGTCCAGAGTATGGAAA | 4.63 | 2.73 | -0.197 | 2.46 | -0.266 | 4.62 | 3.75 | 3.12 | 0.896 | 1.87 | 1.24 | 2.05 | 0.791 | 0.0344 | 1.83 | 4.14 | -0.0221 | 4.01 | 0.0956 | 3.84
TCATATAGGTAAAAGGAGAAAGTCGGTGTGGTAA | 1.15 | 0.966 | -0.0649 | 0.573 | -0.239 | 2.06 | 2.92 | 4.79 | 4.87 | 5.01 | 4.08 | 2.11 | 0.507 | 0.375 | 0.959 | 0.415 | 0.686 | 0.571 | 1.29 | 0.195
TCTGCTAGGTCAGTTGGTCAGCTAGCGAGCTGCC | 0.851 | 0.628 | -0.728 | 0.453 | 0.185 | 1.25 | 0.0409 | 1.64 | 1.21 | 1.31 | 2.78 | 3.15 | -0.34 | -0.0427 | -0.0101 | 0.114 | -0.917 | 0.452 | -1.22 | 3.38
CAAACTAGGTGAAGAGGTCAAAGTCCGCTTCCCG | 4.89 | 4.87 | 4.29 | 4.34 | 0.798 | 5.95 | 8.28 | 7.03 | 5.27 | 7.36 | 7.18 | 7.52 | 2.35 | 2.46 | 2.49 | 5.31 | 1.58 | 5.42 | 0.811 | 4.19
CGAACGAGGGCAAGAGTTGATAGCAAATGCCGAT | 0.442 | 0.206 | -0.493 | 0.236 | -0.921 | 1.52 | 2.3 | 2.48 | 0.687 | 1.92 | 3.38 | 2.22 | 0.196 | -0.307 | 0.163 | 0.404 | -0.197 | 0.316 | -0.216 | 2.38
TCGTATAGGTAAAAGGTGAAAGTCGGTGTGGTAA | 1.99 | 2.05 | 0.453 | 2.23 | 0.0721 | 4.51 | 6.49 | 7.01 | 6.31 | 7.11 | 3.45 | 3.77 | 0.0937 | 0.179 | 2.3 | 1.96 | 1.02 | 3.01 | 1.25 | 2.08
AGAACGAGGGGAATGAGTTGATAGCACGGGTGGC | -0.0217 | -0.0133 | -0.00891 | -0.228 | 0.0514 | 0.192 | 0.861 | -0.0385 | -0.193 | -0.152 | 1.5 | 0.636 | 0.108 | 0.301 | 0.561 | -0.115 | 0.264 | 0.125 | 0.109 | 0.142
CGAGCGAGGGCATGAGTTGATAGCAAATGCCGAT | 0.5 | 0.467 | -0.292 | 0.175 | -1.07 | 0.945 | 0.571 | 0.44 | -0.503 | 0.0146 | 0.598 | 0.064 | -0.548 | -1 | -0.175 | 0.544 | -0.137 | 0.536 | -0.541 | 2.03
AAAACGAGGGCACGCTGAGTTGATAGCAGAGTAG | 0.97 | 0.877 | -0.416 | 0.344 | -0.954 | 2.42 | 2.99 | 2.58 | 0.579 | 1.87 | 5.62 | 5.01 | -0.17 | 0.145 | 0.283 | 1.5 | 0.139 | 0.828 | -0.23 | 2.65
CGTCCAAGGTAAGCAGGTCAGTGAAAGCGACGTG | 0.187 | -0.0922 | -0.204 | 0.018 | -1.12 | 1.25 | 0.208 | 0.427 | -0.743 | -0.154 | 1.7 | 1.91 | -0.624 | -0.894 | 0.421 | 0.192 | -0.446 | 0.529 | -0.36 | 1.89
GGAACGAGGGCAAGTGGATAGCAGAGTTTGATGG | 0.68 | 0.618 | -0.0905 | 0.0624 | -0.475 | 1.36 | 1.21 | 1.21 | -0.127 | 0.598 | 3.83 | 2.95 | 0.27 | 0.066 | 0.34 | 0.612 | 0.421 | 0.505 | -0.0317 | 2.65
CCGACTGGGCCAAAAAGGTCATTGATGCCGATAA | 3.41 | 4.25 | 2.8 | 3.93 | -0.421 | 4.53 | 2.35 | 3.47 | 0.713 | 2.22 | 1.65 | 2.62 | -1.21 | -1.08 | 2.17 | 4.5 | 1.95 | 4.92 | 0.897 | 3.9
AATACAGGGTCATCATAGGCCAGAGTACGCACAG | 6.85 | 6.83 | 2.28 | 4.77 | 1.57 | 5.63 | 6.31 | 5.66 | 2.51 | 4.41 | 2.62 | 3.98 | 1.5 | 0.916 | 1.8 | 4.42 | 1.01 | 4.65 | 1.25 | 4.25
TCTAGCAGGACAGAGGGTCACTCAAGAGGTACGG | 0.869 | 1.11 | -0.354 | 1.18 | -0.839 | 2.19 | 1.45 | 2.25 | 2.15 | 2.31 | 0.809 | 0.465 | -0.0481 | -0.462 | 0.414 | 1.48 | -0.392 | 2.3 | -0.209 | 2.06

— the supplement of paper PMC6555819
